Screening results: PubChem BioAssay, National Center for Advancing Translational Sciences (NCATS)
In the library only some 8% were active in any assay of this set; here they are far more common.
HCMV inh: blocks human cytomegalovirus replication | AID 1259415 | HFF cells, HCMV-luciferase reporter, 72 h; hits give low values | activity change, negative = inhibition, % at 57.5 µM | hit rate 4.5% among 410,000; in the data active = activity change below about -60%; inconclusive = no clear call, values can overlap the other calls; inactive = above about -39%
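Two-dose cell screen: HFF monolayers treated with compounds and infected with luciferase-expressing HCMV at 1 PFU/cell, 72 h at 37C, then lysed for luciferase measurement.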
SARS PLpro yeast-1: blocks SARS-CoV papain-like protease in a yeast assay. S. cerevisiae expressing SARS-CoV PLpro, growth rescue. Potency, µM (doses to about 32.9 µM), actives largely listed as activators. hit rate 0.19% among 330,000; calls by dose curve; also: nearly all actives have a fitted effect of over 55% in size
HCV inhibitor: blocks hepatitis C virus | Huh7.5.1 HCVcc-Cre infection, luciferase reporter, 44 h | Potency, µM (series often up to 41.8 µM), hits mostly inhibitors | hit rate 3.4% among 340,000; active = well fitted inhibition curve with a large enough effect; inconclusive = small, poorly fitted or top-dose-only effect, or another doubt; inactive = no such curve, though single readings can be large or run the other way
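Luciferase read-out (15 sec integration) after a 15 min room-temperature substrate step quantifies HCVcc-Cre infection. Cells, 1,000 per well, had compound added 4 h post-plating, then virus at ~0.5 moi, and were cultured 44 h.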
FMDV inh: blocks foot and mouth disease virus | AID 1159524 | FMDV antiviral cell-based qHTS | Potency, µM (doses to about 57.9 µM), hits mostly inhibitors | hit rate 1.2% among 410,000; calls by dose curve; tested in HEK293T cells; also: read-out not given here; nearly all actives have a fitted effect of over 45% in size
Marburg entry inh: Marburg virus entry inhibition; Marburg virus pseudotyped entry inhibition, cell reporter; Potency, µM (highest dose often 37.8 µM), most hits filed as inhibitors; hit rate 1.8% among 300,000; AID 540276; calls by dose curve; tested in HEK293 cells
LASV entry inh: blocks Lassa virus binding to or entry into cells. hit rate 1.2% among 300,000. Lassa virus pseudotype entry inhibition, cell reporter. Potency, µM (series often up to 37.9 µM), actives largely listed as inhibitors; calls by dose curve; tested in HEK293 cells; also: nearly all actives have a fitted effect of over 50% in size
SARS PLpro yeast-2: Rescues yeast growth by inhibiting SARS-CoV PLpro | yeast expressing SARS-CoV PLpro, growth phenotype rescue | hit rate 19% among 1,000 | AID 652038 | calls only | shares compounds with SARS PLpro yeast-1; call rule not given here
Large screens that a line does not name were inactive (follow-up assays come after a bar, where shown); ! = not active in a repeat.

O=C(CCCOc1ccc(Cl)cc1Cl)N/N=C/c1ccccc1O	HCMV inh -104, SARS PLpro yeast-1 inconclusive, HCV inhibitor inconclusive, Marburg entry inh inconclusive, LASV entry inh inconclusive | SARS PLpro yeast-2 inactive
COCc1cc(C2C(C(=O)c3ccco3)=C(O)C(=O)N2CCOCCO)ccc1O (centres undefined)	SARS PLpro yeast-1 2.8µM, HCV inhibitor inconclusive | SARS PLpro yeast-2 inactive
COc1ccc(CCc2nnc(CCC(=O)NCC3CCCO3)o2)cc1 (centres undefined)	HCMV inh -69
Cc1cc([N+](=O)[O-])nn1CC(=O)N1CCCc2ccccc21	SARS PLpro yeast-1 16µM | SARS PLpro yeast-2 inactive
CCN(C(=O)CSc1nnc(Nc2ccc(OC)cc2)s1)C1CCS(=O)(=O)C1 (centres undefined)	none
CC1(C)CC(NC(=O)N2c3ccccc3Sc3ccccc32)CC(C)(C)N1	Marburg entry inh 3.2µM
COc1cc2nc(CN(CCO)C3CS(=O)(=O)CC3O)nc(N3CCCCC3)c2cc1OC (centres undefined)	none (no result: HCMV inh, SARS PLpro yeast-1, HCV inhibitor, Marburg entry inh, LASV entry inh)
Cn1c(N2CCN(c3ccccn3)CC2)nc2c1c(=O)n(Cc1ccccc1Cl)c(=O)n2C	none (no result: SARS PLpro yeast-1)
Cc1ccc(S(=O)(=O)NCCC(=O)NCc2ccc3c(c2)OCO3)cc1C	SARS PLpro yeast-1 16µM | SARS PLpro yeast-2 inactive
O=C(Nc1nc(-c2ccccn2)cs1)C1COc2ccccc2O1 (centres undefined)	HCMV inh -83, SARS PLpro yeast-1 inconclusive, HCV inhibitor 35µM (no result: Marburg entry inh, LASV entry inh) | SARS PLpro yeast-2 active
C[C@@H]1O[C@@H](O[C@H]2C[C@@H](O)[C@]3(CO)[C@H]4[C@H](O)C[C@]5(C)[C@@H](C6COC(=O)C6)CC[C@]5(O)[C@@H]4CC[C@]3(O)C2)[C@H](O)[C@H](O)[C@H]1O (some centres undefined)	HCMV inh -97, SARS PLpro yeast-1 inconclusive, HCV inhibitor 1µM!, FMDV inh inconclusive, Marburg entry inh inconclusive, LASV entry inh 1.6µM | SARS PLpro yeast-2 inactive
CCOC(=O)c1[nH]c(C)c(CCC(=O)Nc2c(C)cc(C)cc2C)c1C	none (no result: SARS PLpro yeast-1, HCV inhibitor, Marburg entry inh)
CCN1C[C@@H]2[C@@H]3C(=O)N(C)C(=O)[C@@H]3[C@](CC)(C(=O)OC)N2C1=NC	SARS PLpro yeast-1 3.5µM (no result: Marburg entry inh, LASV entry inh) | SARS PLpro yeast-2 inactive
O=C(Cn1cnc2cc([N+](=O)[O-])ccc2c1=O)N1CCN(S(=O)(=O)c2ccccc2)CC1	Marburg entry inh inconclusive
CN1C(=O)c2ccc(NC(=O)c3ccc(N4CCCCC4)c([N+](=O)[O-])c3)cc2C1=O	SARS PLpro yeast-1 14µM, FMDV inh 18µM | SARS PLpro yeast-2 inactive
NC(=O)c1cccc(-c2ccc3c(c2)N(CC2CC2)C(=O)COC3)c1	none (no result: SARS PLpro yeast-1, HCV inhibitor, FMDV inh, Marburg entry inh, LASV entry inh)
CCN(CC)S(=O)(=O)c1cccc(-c2nnc(SCCCC(=O)c3ccccc3)o2)c1	HCV inhibitor 16µM, FMDV inh inconclusive, Marburg entry inh inconclusive, LASV entry inh inconclusive
O=C(NC(=S)Nc1ccc(CN2CCOCC2)cc1)c1ccc(-c2ccc(Br)cc2)o1	Marburg entry inh inconclusive, LASV entry inh inconclusive (no result: HCMV inh)
CC(=NNC(=S)Nc1cccc(Cl)c1)c1ccccn1	HCMV inh -97, HCV inhibitor inconclusive, Marburg entry inh 0.2µM, LASV entry inh 1.1µM (no result: SARS PLpro yeast-1)
C/C(=N\NC(=S)NC1CCCCC1)c1ccccc1	HCMV inh inconclusive, SARS PLpro yeast-1 7.9µM | SARS PLpro yeast-2 active
O=C(Oc1cccc(/C=N/Nc2nc(N3CCOCC3)nc(N3CCOCC3)n2)c1)c1ccco1	HCV inhibitor 1.12µM, FMDV inh inconclusive, Marburg entry inh inconclusive
Cc1ccc(/C=C/C(=O)c2ccccc(=O)c2O)cc1C	HCMV inh -66, SARS PLpro yeast-1 inconclusive, HCV inhibitor inconclusive, FMDV inh inconclusive, Marburg entry inh 16µM, LASV entry inh inconclusive | SARS PLpro yeast-2 inconclusive
COc1ccccc1C(=O)NCC(=O)OC(C)C(=O)NC(=O)NC1CCCCC1 (centres undefined)	SARS PLpro yeast-1 inconclusive | SARS PLpro yeast-2 inactive
CCOc1ccc(C(=O)NCCc2csc(-c3ccc(C(F)(F)F)cc3)n2)cc1OCC	FMDV inh inconclusive (no result: SARS PLpro yeast-1, HCV inhibitor, Marburg entry inh)
Cc1cc(C(=O)NCCN2CCN(c3cccc(Cl)c3)CC2)n(-c2ccccc2)n1	HCV inhibitor inconclusive, FMDV inh inconclusive, Marburg entry inh 7.31µM, LASV entry inh 7.31µM
